The supplement of paper PMC10849652
Targets with a hit are over-represented here; the source holds about 7,900 in all. About 0.6% of all pairs of compound and target were hits.

compound: Cc1cc(SCc2sc(-c3ccc(C(F)(F)F)cc3)nc2C)ccc1OCC(=O)O; assay: log2 fold change, soluble protein after heating vs DMSO (PISA); higher = thermal stabilisation; K562 cells, 10 uM, 30 min; active = over 0.2 and 3.5 SD of the protein, either way, in both replicates (recomputed)
How it was run: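 K562 cells at 2×10^6 cells/mL were treated with 10 μM compound for 30 min. Aliquots were heated for 3 min across 48°C-58°C, pooled, and extracted in PBS with 0.5% NP-40 at 4°C; soluble protein was the supernatant after 21,000xg for 90 min. Soluble protein was quantified by TMTpro 16plex LC-MS/MS with channel sums equalised, and reported as log2 fold change in thermal stability against DMSO controls, with values from duplicates.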

Chain of UniProt Q7Z2Z2 (Q7Z2Z2 whole entry, looked up): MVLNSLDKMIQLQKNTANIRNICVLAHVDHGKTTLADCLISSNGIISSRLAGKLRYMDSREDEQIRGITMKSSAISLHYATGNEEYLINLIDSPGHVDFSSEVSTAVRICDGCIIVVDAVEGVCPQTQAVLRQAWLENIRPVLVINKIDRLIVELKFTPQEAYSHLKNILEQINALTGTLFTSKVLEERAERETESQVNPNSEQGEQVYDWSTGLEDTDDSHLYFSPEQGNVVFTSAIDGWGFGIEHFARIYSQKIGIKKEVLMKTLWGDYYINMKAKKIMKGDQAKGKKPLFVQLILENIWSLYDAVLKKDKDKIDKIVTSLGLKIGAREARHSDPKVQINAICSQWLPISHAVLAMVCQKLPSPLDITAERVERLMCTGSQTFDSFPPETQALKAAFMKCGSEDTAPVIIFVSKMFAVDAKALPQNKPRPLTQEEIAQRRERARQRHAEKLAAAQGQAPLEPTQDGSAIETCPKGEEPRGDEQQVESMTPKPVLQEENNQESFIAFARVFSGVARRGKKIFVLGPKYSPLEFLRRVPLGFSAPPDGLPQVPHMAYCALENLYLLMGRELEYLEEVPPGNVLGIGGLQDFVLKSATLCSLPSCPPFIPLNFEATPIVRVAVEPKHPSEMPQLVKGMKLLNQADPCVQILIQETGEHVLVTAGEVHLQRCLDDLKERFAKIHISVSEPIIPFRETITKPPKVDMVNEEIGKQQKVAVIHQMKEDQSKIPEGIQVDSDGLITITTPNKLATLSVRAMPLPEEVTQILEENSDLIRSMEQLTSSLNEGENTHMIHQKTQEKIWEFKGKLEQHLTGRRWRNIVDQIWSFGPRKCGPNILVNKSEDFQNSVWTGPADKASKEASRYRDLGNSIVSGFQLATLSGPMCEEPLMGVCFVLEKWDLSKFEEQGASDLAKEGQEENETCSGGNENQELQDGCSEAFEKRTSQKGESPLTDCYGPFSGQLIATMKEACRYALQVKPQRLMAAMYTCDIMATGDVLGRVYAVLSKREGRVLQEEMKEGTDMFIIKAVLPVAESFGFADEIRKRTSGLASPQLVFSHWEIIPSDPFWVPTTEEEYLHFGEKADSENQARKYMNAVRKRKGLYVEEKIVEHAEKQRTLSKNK
Chain of UniProt Q96CS3 (Q96CS3 whole entry, looked up): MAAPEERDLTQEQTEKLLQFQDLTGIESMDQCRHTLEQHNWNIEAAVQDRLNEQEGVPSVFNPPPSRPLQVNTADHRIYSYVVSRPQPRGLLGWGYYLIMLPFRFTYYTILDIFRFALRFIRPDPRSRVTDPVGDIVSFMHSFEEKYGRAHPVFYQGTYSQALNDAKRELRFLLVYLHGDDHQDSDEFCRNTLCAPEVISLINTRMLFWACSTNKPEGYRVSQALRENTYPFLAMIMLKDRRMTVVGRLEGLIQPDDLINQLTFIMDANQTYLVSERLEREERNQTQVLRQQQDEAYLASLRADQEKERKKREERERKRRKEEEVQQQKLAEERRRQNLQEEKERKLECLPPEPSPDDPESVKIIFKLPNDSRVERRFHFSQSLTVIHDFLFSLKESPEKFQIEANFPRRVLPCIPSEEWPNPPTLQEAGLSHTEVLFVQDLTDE
Chain of UniProt Q13409 (Q13409 whole entry, looked up): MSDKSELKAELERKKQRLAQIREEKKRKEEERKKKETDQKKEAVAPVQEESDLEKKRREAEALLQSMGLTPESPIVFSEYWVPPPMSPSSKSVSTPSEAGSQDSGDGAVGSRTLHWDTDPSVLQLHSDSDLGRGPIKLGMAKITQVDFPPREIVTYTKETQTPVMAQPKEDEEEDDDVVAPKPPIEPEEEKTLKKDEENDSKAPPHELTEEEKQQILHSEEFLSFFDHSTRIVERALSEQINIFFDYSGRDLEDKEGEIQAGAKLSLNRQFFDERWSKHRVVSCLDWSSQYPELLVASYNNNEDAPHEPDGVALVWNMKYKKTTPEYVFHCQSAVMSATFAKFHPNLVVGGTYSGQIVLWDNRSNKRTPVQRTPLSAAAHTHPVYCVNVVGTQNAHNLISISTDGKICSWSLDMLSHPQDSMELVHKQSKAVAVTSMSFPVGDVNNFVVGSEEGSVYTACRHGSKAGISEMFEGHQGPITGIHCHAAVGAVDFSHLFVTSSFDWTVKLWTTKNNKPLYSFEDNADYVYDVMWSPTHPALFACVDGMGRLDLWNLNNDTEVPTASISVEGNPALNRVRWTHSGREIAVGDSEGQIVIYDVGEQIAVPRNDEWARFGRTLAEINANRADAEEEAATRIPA
Chain of UniProt O00471 (O00471 whole entry, looked up): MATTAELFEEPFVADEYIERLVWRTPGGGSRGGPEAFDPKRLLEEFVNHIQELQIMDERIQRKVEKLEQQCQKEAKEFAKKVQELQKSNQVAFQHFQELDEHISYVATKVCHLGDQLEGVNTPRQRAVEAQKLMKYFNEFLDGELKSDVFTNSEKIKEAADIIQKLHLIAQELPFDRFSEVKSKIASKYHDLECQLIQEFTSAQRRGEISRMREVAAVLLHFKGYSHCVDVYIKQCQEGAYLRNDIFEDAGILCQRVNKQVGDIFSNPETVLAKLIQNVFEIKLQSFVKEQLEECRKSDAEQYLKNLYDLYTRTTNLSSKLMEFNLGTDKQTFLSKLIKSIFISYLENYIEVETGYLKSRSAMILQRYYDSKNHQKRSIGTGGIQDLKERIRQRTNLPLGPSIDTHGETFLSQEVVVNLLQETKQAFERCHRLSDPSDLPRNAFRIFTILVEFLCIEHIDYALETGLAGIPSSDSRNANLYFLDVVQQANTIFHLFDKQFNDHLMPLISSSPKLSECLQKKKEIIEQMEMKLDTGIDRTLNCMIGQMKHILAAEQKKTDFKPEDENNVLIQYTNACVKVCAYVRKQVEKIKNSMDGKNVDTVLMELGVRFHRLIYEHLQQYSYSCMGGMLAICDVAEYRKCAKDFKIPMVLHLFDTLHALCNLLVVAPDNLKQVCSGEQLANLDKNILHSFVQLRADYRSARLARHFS
Chain of UniProt O43237 (O43237 whole entry, looked up): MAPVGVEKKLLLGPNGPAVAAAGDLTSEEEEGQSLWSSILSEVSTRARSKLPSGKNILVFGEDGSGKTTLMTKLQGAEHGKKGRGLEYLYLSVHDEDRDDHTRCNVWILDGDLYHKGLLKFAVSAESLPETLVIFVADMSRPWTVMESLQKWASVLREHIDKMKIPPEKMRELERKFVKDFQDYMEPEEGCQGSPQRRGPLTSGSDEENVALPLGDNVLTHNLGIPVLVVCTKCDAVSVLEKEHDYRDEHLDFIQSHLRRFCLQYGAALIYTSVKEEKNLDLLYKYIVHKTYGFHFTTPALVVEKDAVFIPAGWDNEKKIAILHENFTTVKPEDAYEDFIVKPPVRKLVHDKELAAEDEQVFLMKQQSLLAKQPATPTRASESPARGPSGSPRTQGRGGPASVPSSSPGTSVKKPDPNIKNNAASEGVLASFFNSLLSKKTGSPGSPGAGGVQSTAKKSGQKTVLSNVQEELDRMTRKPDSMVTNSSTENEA
Chain of UniProt Q9NX74 (Q9NX74 whole entry, looked up): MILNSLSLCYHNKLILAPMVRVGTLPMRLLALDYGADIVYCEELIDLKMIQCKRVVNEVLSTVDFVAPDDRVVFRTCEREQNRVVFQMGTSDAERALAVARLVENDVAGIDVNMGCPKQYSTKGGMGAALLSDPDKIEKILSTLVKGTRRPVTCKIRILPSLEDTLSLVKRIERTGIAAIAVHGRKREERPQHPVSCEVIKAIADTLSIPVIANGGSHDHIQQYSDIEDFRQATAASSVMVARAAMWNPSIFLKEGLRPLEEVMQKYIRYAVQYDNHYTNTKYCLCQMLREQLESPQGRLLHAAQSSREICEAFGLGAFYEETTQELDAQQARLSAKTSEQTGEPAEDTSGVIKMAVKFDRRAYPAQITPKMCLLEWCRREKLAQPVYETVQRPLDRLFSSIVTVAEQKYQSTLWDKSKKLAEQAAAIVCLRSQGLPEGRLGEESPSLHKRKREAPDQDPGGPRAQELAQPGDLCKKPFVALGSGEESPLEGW
Chain of UniProt Q9BQI3 (Q9BQI3 whole entry, looked up): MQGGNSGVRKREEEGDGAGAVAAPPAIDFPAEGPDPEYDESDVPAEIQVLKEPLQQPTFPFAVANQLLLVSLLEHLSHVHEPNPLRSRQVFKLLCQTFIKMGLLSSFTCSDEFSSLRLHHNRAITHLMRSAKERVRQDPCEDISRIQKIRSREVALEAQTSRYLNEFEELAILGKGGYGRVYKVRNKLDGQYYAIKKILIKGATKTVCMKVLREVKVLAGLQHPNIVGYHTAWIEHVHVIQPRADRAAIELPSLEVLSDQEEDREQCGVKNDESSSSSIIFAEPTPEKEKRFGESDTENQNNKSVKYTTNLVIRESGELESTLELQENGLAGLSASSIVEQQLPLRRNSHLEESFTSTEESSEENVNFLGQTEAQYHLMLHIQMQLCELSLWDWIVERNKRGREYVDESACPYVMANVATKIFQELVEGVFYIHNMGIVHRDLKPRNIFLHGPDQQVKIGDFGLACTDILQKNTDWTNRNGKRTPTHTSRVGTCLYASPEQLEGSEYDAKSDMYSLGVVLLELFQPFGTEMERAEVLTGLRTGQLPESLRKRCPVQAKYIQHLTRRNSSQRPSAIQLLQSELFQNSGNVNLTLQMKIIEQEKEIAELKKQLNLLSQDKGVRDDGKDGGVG
Chain of UniProt O75071 (O75071 whole entry, looked up): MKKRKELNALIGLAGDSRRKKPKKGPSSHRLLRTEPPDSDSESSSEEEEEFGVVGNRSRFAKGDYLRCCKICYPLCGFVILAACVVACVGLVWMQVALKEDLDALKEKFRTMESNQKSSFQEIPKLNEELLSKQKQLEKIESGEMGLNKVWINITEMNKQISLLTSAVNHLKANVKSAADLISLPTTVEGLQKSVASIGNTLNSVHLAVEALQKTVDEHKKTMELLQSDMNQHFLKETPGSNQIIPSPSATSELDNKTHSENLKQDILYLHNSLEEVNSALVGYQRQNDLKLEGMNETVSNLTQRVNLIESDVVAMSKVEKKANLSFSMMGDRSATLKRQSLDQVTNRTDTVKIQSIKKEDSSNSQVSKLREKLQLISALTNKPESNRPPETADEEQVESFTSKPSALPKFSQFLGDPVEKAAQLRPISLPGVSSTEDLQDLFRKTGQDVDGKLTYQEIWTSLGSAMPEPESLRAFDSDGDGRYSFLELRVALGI

log2 fold change, inactive:
DOCK8 (UniProt Q8NF50) -0.036
EEF1B2 (UniProt P24534) 0.013
CTSL (UniProt P07711) -0.013
DNM2 (UniProt P50570) 0.039
EIF2AK1 (UniProt Q9BQI3) 0.053
DIAPH1 (UniProt O60610) 0.125
DUS2 (UniProt Q9NX74) 0.062
ERCC2 (UniProt P18074) 0.08
DYNC1LI2 (UniProt O43237) 0.054
DYNC1I2 isoform 5 (UniProt Q13409) -0.007
DIP2A (UniProt Q14689) 0.081
DMXL1 (UniProt Q9Y485) 0
DDOST (UniProt P39656) -0.016
DHFR (UniProt P00374) 0.048
CUX1 isoform 3 (UniProt P39880) -0.026
DNAJB12 (UniProt Q9NXW2) 0.097
CTSV (UniProt O60911) -0.04
EFCAB14 (UniProt O75071) -0.006
EXOC5 (UniProt O00471) 0.101
DUS3L (UniProt Q96G46) 0.022
EFL1 (UniProt Q7Z2Z2) 0.029
DYRK1A isoform 2 (UniProt Q13627) 0.042
FAF2 (UniProt Q96CS3) 0.059
